# Values without a mark were called inactive. For some of these results: Potency and affinity values are given separately. The list shows a part of the results. Activity calls are given as the source filed them.
# Tests used:
# [1] = molecular target: Inward rectifier potassium channel 2 (Mus musculus) (UniProt P35561); test: inhibition of Kir2.1 inward rectifier potassium flux – cell-based, FluxOR thallium flux, duplicate, confirmation (AID 2032;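 active = Primary-screen hit whose thallium flux fell at least 3 control SD below untreated wells in both duplicates, with normal baseline fluorescence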); settings: Kir2.1-expressing cells, FluxOR thallium flux fluorescence, at 10 µM; hits give low values
# Inward rectifier potassium channel 2 (Mus musculus), sequence (P35561 whole entry, looked up): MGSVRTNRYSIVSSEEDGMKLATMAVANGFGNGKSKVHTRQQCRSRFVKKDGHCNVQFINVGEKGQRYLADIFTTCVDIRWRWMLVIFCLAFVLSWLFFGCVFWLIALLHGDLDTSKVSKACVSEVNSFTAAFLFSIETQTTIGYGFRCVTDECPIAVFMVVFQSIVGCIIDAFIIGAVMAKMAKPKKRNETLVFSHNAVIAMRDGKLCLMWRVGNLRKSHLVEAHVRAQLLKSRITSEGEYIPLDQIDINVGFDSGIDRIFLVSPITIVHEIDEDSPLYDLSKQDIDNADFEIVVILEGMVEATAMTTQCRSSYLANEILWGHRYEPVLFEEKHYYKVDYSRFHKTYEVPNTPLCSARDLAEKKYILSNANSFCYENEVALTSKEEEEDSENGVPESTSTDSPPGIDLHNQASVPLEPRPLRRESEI
# [2] = parental HEK293 cell activity, no Kir2.1 – FluxOR thallium flux, duplicate, single concentration, counter-screen for Kir2.1 inhibitor project, confirmation (AID 2105;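 active = dye signal at least 3 control SD above or below untreated wells in both duplicates, raw fluorescence within 3, either direction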;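 as to FluxOR signal as % of negative control (100 = no effect): percent is based on the flux ratio of peak minus minimum fluorescence over baseline F0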); settings: parental HEK293 cells, FluxOR thallium flux fluorescence, at 10 µM; 0% = unstimulated blank wells
# [3] = molecular target: Voltage-gated inwardly rectifying potassium channel KCNH2 (Homo sapiens) (UniProt Q12809); test: hERG block by Kir2.1 inhibitor candidates – cell-based, thallium flux, counter-screen for Kir2.1 inhibitor project (AID 2236); settings: hERG-expressing cells, at 10 µM; hits give high values;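 also: host cells are CHO cells stably expressing hERG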
# Voltage-gated inwardly rectifying potassium channel KCNH2 (Homo sapiens), sequence (Q12809 whole entry, looked up): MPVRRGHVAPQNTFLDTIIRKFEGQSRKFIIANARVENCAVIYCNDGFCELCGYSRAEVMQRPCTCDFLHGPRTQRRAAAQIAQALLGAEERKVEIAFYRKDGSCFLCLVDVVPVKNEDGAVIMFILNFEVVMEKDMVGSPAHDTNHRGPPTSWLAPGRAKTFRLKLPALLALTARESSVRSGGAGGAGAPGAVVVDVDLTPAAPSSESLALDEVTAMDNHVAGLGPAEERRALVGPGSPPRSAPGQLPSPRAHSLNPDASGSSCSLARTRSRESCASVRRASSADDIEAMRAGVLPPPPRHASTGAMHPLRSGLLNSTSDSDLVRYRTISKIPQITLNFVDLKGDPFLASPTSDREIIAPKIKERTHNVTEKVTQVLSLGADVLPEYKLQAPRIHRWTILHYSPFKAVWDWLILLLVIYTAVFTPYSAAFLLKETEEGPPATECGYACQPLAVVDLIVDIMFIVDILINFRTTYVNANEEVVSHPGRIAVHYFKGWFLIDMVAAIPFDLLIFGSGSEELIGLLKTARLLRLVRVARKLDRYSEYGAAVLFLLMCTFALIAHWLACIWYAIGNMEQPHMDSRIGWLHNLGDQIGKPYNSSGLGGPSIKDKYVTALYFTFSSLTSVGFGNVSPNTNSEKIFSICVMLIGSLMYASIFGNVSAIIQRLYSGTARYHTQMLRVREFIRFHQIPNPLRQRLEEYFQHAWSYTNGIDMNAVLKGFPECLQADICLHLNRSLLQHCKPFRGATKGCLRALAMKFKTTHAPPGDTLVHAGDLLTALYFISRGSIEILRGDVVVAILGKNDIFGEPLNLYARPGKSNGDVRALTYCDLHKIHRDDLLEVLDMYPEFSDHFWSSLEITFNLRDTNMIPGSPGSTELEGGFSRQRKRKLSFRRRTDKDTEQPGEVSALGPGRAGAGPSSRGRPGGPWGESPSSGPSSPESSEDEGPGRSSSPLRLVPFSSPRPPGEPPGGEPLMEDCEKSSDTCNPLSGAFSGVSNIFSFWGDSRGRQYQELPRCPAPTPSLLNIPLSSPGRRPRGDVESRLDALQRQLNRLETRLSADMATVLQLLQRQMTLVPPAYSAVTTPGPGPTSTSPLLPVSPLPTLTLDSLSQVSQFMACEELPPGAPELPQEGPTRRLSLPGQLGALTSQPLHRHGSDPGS
# [4] = molecular target: Potassium channel subfamily K member 9 (Homo sapiens) (UniProt Q9NPC2); test: human KCNK9 potassium channel blockers – cell-based, selectivity assay for Kir2.1 inhibitor project (AID 2329); settings: KCNK9-expressing cells, ion flux inhibition, at 10 µM; hits give high values
# [5] = molecular target: Inward rectifier potassium channel 2 (Mus musculus) (UniProt P35561); test: Kir2.1 potassium current inhibition – cell-based, secondary, automated electrophysiology, Kir2.1 inhibitor project (AID 463252); settings: Kir2.1 cells, automated patch-clamp current inhibition, at 25 µM; hits give high values
# [6] = parental CHO-K1 cell activation, no KCNQ2 – FluxOR thallium flux, duplicate, counter-screen for KCNQ2 potentiator project, confirmation (AID 2282;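 active = signal rise of at least 3 SD above the untreated control mean, in both duplicate wells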;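 also: counter screen of KCNQ2 potentiator hits so any rise reflects channel-independent effects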); settings: parental CHO-K1 cells, FluxOR thallium flux fluorescence; at 10 µM; hits give high values; zero = vehicle mean+3SD, 100% = vehicle-minus-blank window
# [7] = molecular target: Potassium voltage-gated channel subfamily KQT member 1 (Homo sapiens) (UniProt P51787); test: KCNQ1 activation in stable CHO cells – cell-based, FluxOR thallium flux, selectivity assay for KCNQ2 potentiator project, confirmation (AID 2283;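 active = fluorescence ratio rise of at least 3 SD of vehicle wells above their mean, in both replicate wells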;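 also: 0% = vehicle mean plus 3 SD and 100% = vehicle minus unstimulated blank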); settings: FluxOR thallium flux fluorescence, at 10 µM, hits give high values, beyond 3SD, as % of vehicle-control signal
# Potassium voltage-gated channel subfamily KQT member 1 (Homo sapiens), sequence (P51787 whole entry, looked up): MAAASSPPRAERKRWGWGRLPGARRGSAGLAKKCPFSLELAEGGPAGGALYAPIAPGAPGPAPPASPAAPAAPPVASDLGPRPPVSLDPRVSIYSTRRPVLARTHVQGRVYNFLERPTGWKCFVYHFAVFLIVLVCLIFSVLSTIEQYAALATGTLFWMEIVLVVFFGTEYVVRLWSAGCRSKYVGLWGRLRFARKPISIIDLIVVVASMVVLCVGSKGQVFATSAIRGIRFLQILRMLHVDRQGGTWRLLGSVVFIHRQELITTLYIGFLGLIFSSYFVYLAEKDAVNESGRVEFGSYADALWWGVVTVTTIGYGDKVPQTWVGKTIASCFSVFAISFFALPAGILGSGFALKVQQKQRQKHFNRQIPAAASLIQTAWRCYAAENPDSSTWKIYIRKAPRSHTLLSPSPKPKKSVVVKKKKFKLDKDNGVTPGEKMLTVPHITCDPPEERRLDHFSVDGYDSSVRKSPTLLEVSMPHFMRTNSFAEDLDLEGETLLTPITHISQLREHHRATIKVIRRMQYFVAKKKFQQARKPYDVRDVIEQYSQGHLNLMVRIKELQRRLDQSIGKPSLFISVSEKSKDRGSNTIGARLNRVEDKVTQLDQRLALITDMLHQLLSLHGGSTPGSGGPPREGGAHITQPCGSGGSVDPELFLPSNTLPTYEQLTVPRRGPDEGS
# [8] = molecular target: Potassium voltage-gated channel subfamily KQT member 2 (Rattus norvegicus) (UniProt O88943); test: KCNQ2 potassium channel activity enhancers – cell-based, CHO, FluxOR thallium flux, duplicate, confirmation (AID 2287;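 active = fluorescence ratio rising 3 SD or more over the vehicle control mean in both replicates, plus primary screen hit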;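 also: peak minus minimum thallium fluorescence divided by baseline after K/Tl stimulus; 0% = vehicle mean plus 3 SD and 100% = vehicle minus unstimulated blank difference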); settings: CHO-KCNQ2 cells, FluxOR thallium flux fluorescence; at 10 µM; hits give high values
# [9] = molecular target: Inward rectifier potassium channel 2 (Mus musculus) (UniProt P35561); test: PubChem AID 2345; settings: HEK293 Kir2.1, FluxOR thallium flux fluorescence; at 10 µM; hits give high values;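 also: 0% = vehicle mean plus 3 SD and 100% = vehicle minus no-stimulus blank window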
# [10] = molecular target: Potassium voltage-gated channel subfamily KQT member 2 (Rattus norvegicus) (UniProt O88943); test: W236L mutant KCNQ2 current enhancers – cell-based, rat KCNQ2 W236L, CHO, automated patch clamp, mechanism study for KCNQ2 potentiator project (AID 2558;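 active = current increase at least 3 SD of the untreated controls above them in both duplicate recordings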); settings: at 25 µM
# [11] = tested on: TRPC4 beta (transient receptor potential cation channel C4), mouse; test: TRPC4 cation channel opening, retest – cell-based, Fluo4 calcium, HEK293 TRPC4beta/mu-opioid, duplicates, 10 µM, confirmation (AID 2426;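 active = fluorescence ratio normalized to control raised more than 50% in primary screen plus both repeat runs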); settings: Fluo4 calcium fluorescence, at 10 µM; hits give high values
# [12] = tested on: transient receptor potential cation channel C4 beta (TRPC4), mouse; test: TRPC4 cation channel opening, second retest – cell-based, second round, Fluo4, HEK293 TRPC4beta/mu-opioid, 1 µM, confirmation (AID 2461;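 active = primary screen active and over 50% activation in each of two duplicate runs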); settings: Fluo4 calcium fluorescence, at 1 µM; hits give high values
# [13] = tested on: TRPC4 (transient receptor potential cation channel C4 beta), mouse; test: potentiation of DAMGO EC20 TRPC4 response – cell-based, second round, Fluo-4, HEK293 TRPC4beta/mu-opioid, 1 µM, confirmation (AID 2554;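 active = primary screen hit whose fluorescence ratio, in both repeats, exceeds the weak agonist control mean by 3 SD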); settings: DAMGO EC20, Fluo-4 calcium flux, at 1 µM; hits give high values
# [14] = tested on: TRPC4 beta (transient receptor potential cation channel C4), mouse; test: potentiation of DAMGO EC20 TRPC4 response – cell-based, Fluo-4, HEK293 TRPC4beta/mu-opioid, confirmation (AID 2555;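 active = primary screen hit whose calcium fluorescence ratio, in both repeats, exceeds the weak agonist control mean by 3 SD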); settings: DAMGO EC20, Fluo-4 calcium flux, at 10 µM; hits give high values
# [15] = molecular target: Short transient receptor potential channel 4 (Mus musculus) (UniProt Q9QUQ5); test: blockers of DAMGO-evoked TRPC4 calcium flux – cell-based, Fluo4, HEK293 TRPC4beta/mu-opioid, confirmation (AID 2636;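 active = calcium signal cut by more than 3 SD below the full-agonist control yet still positive, in both repeats and the earlier primary screen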); settings: at 10 µM; hits give high values
# Short transient receptor potential channel 4 (Mus musculus), sequence (Q9QUQ5 whole entry, looked up): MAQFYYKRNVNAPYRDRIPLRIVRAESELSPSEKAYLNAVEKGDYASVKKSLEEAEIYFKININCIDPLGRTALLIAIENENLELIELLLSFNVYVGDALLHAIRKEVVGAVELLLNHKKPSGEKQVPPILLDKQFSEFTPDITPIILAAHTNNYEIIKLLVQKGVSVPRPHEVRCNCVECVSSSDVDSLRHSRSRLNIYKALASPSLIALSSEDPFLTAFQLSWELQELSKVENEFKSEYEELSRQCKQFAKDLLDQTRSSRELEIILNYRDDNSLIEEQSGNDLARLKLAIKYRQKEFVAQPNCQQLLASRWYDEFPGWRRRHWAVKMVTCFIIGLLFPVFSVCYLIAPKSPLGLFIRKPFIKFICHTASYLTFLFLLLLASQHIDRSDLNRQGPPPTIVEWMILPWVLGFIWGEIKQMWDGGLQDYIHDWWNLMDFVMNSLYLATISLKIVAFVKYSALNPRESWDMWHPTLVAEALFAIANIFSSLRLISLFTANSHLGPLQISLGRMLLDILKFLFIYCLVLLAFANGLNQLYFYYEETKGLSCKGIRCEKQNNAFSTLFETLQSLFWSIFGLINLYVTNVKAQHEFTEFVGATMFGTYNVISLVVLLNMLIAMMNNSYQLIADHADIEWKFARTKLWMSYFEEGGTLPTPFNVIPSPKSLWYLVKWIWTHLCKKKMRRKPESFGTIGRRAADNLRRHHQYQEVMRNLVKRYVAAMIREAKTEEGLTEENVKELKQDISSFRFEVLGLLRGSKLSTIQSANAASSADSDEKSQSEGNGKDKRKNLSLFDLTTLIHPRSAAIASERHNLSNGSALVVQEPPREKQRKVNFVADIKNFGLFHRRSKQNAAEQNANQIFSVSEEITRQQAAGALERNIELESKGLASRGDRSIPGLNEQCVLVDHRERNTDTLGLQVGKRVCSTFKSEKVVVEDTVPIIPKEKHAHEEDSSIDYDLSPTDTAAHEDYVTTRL
# [16] = molecular target: Short transient receptor potential channel 4 (Mus musculus) (UniProt Q9QUQ5); test: blockers of DAMGO-evoked TRPC4 calcium flux – cell-based, second round, Fluo4, HEK293 TRPC4beta/mu-opioid, 1 µM, confirmation (AID 2637;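 active = calcium signal ratio cut to more than 3 SD under the fully stimulated control mean yet still positive, in both repeats and the primary screen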;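 also: percent of integrated ratio relative to wells lacking test compound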); settings: at 1 µM; hits give high values
# [17] = molecular target: Short transient receptor potential channel 4 (Mus musculus) (UniProt Q9QUQ5); test: calcium entry via TRPC4 opening agents – cell-based, HEK293 TRPC4/mu-opioid, Fluo-4 calcium, dose response (AID 434937;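 active = primary screen activator hit with a dose response curve and TRPC4 channel activation at any tested dose; inactive = no activation, no dose response, or not a primary hit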)
# [18] = molecular target: Short transient receptor potential channel 4 (Mus musculus) (UniProt Q9QUQ5); test: potentiation of DAMGO-evoked TRPC4 calcium signal – cell-based, HEK293 TRPC4/mu-opioid, Fluo-4 calcium, EC20 DAMGO, dose response (AID 434941;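 active = earlier screen potentiator hit that boosts the TRPC4 ion channel at some dose, with a dose response; inactive = no potentiation, no dose response, or not a prior hit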;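 also: calcium entry triggered by an EC20 dose of DAMGO at the co-expressed mu-opioid receptor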)
# [19] = molecular target: Short transient receptor potential channel 6 (Mus musculus) (UniProt Q61143); test: TRPC6 blockade by TRPC4 inhibitor hits – cell-based, HEK293, membrane potential dye, duplicate, selectivity assay for TRPC4 inhibitor project, confirmation (AID 434948;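 active = active in primary screen and both duplicates, each dropping signal beyond three positive-control SD with fluorescence still positive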); settings: HEK293 TRPC6, membrane potential dye fluorescence, at 10 µM, stimulated with maximal-effect acetylcholine; hits give high values
# Short transient receptor potential channel 6 (Mus musculus), sequence (Q61143 whole entry, looked up): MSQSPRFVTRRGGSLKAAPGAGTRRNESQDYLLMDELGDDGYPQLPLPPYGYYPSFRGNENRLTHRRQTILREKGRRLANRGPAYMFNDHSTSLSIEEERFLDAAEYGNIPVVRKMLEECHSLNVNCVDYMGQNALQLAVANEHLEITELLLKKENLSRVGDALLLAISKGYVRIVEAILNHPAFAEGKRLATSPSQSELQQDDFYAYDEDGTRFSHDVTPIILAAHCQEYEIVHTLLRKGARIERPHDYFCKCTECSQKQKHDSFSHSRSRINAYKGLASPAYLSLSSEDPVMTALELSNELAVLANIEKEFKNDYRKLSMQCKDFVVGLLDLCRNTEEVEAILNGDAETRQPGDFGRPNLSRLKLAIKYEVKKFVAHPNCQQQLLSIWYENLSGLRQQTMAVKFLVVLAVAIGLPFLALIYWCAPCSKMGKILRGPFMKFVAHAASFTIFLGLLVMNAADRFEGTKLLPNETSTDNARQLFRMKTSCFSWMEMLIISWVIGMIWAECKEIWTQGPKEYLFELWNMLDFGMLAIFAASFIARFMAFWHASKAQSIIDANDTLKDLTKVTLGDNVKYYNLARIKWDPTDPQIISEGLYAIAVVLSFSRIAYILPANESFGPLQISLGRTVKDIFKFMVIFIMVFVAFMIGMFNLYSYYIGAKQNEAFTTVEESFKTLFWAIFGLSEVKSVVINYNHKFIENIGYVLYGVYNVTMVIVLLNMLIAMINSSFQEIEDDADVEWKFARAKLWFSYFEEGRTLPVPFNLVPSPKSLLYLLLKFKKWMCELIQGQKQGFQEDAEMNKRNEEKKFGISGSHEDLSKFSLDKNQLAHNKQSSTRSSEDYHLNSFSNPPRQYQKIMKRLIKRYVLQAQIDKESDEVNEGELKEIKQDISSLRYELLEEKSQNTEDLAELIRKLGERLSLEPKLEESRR
# [20] = molecular target: Short transient receptor potential channel 6 (Mus musculus) (UniProt Q61143); test: TRPC6 opening by TRPC4 activator hits – cell-based, HEK293, membrane potential dye, duplicate, selectivity assay for TRPC4 activator project, confirmation (AID 434950;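 active = membrane potential signal rise above negative control mean plus 3 SD in both duplicates, also active in the earlier TRPC4 screen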); settings: HEK293 TRPC6, membrane potential fluorescence, at 10 µM; activation: hits give high values; outcome: activation
# [21] = molecular target: Short transient receptor potential channel 6 (Mus musculus) (UniProt Q61143); test: positive modulators of mouse TRPC6 channel – HEK293 cells, membrane potential dye, duplicate, selectivity assay for TRPC4 potentiator project, confirmation (AID 434952;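 active = compound raising the membrane signal above positive-control mean plus 3 SD in both repeats, and a primary screen hit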); settings: HEK293 TRPC6, membrane potential dye fluorescence, at 10 µM, maximal acetylcholine added after compound; hits give high values
# [22] = molecular target: Short transient receptor potential channel 4 (Mus musculus) (UniProt Q9QUQ5); test: calcium flux activators in TRPC4/5HT1a cells, counter-screen for TRPC4 activator project, cell-based, second counter screen, HEK293 TRPC4/5HT1a, Fluo-4 (AID 434977;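 active = calcium signal rise above buffer-control mean plus 5 SD in both duplicates, and also a hit in the primary screen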); settings: Fluo-4 calcium flux, at 10 µM; hits give high values
# [23] = serotonin-gated TRPC4 signal block – cell-based, second counter screen, HEK293 TRPC4/5HT1a, Fluo-4, counter-screen for TRPC4 inhibitor project, confirmation (AID 434978;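 active = primary screen active whose calcium signal fell more than 3 SD beyond the full-serotonin control mean in both duplicate plates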); settings: Fluo-4 calcium flux, at 10 µM, serotonin added to trigger calcium flux; hits give high values
# [24] = tested on: TRPC4 (mouse), co-expressed with 5HT1a in HEK293; test: enhancement of serotonin-evoked TRPC4 response – cell-based, second counter screen, HEK293 TRPC4/5HT1a, Fluo-4, counter-screen for TRPC4 potentiator project, confirmation (AID 434979;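 active = signal rise over 3 SD above mean of control wells given weak agonist, in both repeats and first screen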); settings: Fluo-4 calcium flux, at 10 µM, serotonin added at its EC20 dose; hits give high values
# [25] = nonspecific calcium rise without TRPC4 – cell-based, HEK293 mu-opioid receptor line, counter-screen for TRPC4 activator project, confirmation (AID 449723;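 active = hit in primary screen, with calcium signal over 5 SD above buffer well mean in both duplicates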;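 also: counter screen cells carry the mu-opioid receptor alone and lack TRPC4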); settings: HEK293 mu-opioid cells, Fluo-4 calcium fluorescence, at 10 µM; hits give high values
# [26] = nonspecific potentiation of DAMGO calcium response – cell-based, HEK293 mu-opioid receptor line, counter-screen for TRPC4 allosteric potentiator project, confirmation (AID 449724;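 active = calcium signal rise more than 3 SD above the low-dose agonist control mean, in both duplicate plates and the primary screen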); settings: HEK293 mu-opioid receptor cells, Fluo-4 calcium flux, at 10 µM, compound added before EC20 DAMGO stimulus; hits give high values
structure (smiles),measurement,setting,value
O=C(Nc1cccc(-c2cscn2)c1)C1CCN(Cc2ccsc2)CC1,"Tl flux remaining, % of negative control (hits give low values)",[1],44% (active)
same,outcome,[2],inactive
same,inhibition,[3],51% (active)
same,outcome,[4],inactive
same,inhibition,[5],7.1% (active)
O=C(/C=C/Sc1ncn[nH]1)c1ccc(Cl)cc1,outcome,[1],inactive
same,outcome,[2],inactive
same,activity increase over 3SD of controls,[6],-4%
same,activation over 3SD threshold,[7],0.3% (active)
same,"potentiation, less the hit threshold",[8],-17.8%
same,activity over 3SD threshold,[9],-56.5%
CCOC(=O)NC(C(F)(F)F)(C(F)(F)F)P(=O)(c1ccccc1)c1ccccc1,outcome,[1],inactive
same,outcome,[2],inactive
same,activity increase over 3SD of controls,[6],-3.2%
same,activation over 3SD threshold,[7],-13.6%
same,"potentiation, less the hit threshold",[8],-18.1%
same,activity over 3SD threshold,[9],-34.2%
Cc1cccc(NC(=O)c2nc(S(=O)(=O)Cc3ccccc3)ncc2Cl)c1,outcome,[1],inactive
same,outcome,[2],inactive
same,activity increase over 3SD of controls,[6],-15.5%
same,activation over 3SD threshold,[7],-22.3%
same,"potentiation, less the hit threshold",[8],4% (active)
same,activity over 3SD threshold,[9],-36%
same,outcome,[10],inactive
CCCOc1ccc(C(=O)C(CCC(CNCC)C(=O)c2ccc(OCCC)cc2)CNCC)cc1 (stereo unspecified),"Tl flux remaining, % of negative control (hits give low values)",[1],48% (active)
same,outcome,[2],inactive
Cc1cc(C)nc(SCc2nnc(SCC(=O)OC3CCCCC3)o2)n1,"Tl flux remaining, % of negative control (hits give low values)",[1],28% (active)
same,outcome,[2],inactive
same,outcome,[3],inactive
same,outcome,[4],inactive
same,inhibition,[5],82.2% (active)
Cc1ccc(C(=O)Nc2nnc(C3=COCCO3)o2)cc1C,outcome,[1],inactive
same,outcome,[2],inactive
same,activity increase over 3SD of controls,[6],50.1% (active)
same,activation over 3SD threshold,[7],-7.9%
same,"potentiation, less the hit threshold",[8],4.5% (active)
same,activity over 3SD threshold,[9],-30.3%
same,outcome,[11],inactive
same,outcome,[12],inactive
same,outcome,[13],inactive
same,outcome,[14],inactive
same,outcome,[10],inactive
same,inhibition,[15],66% (active)
same,inhibition,[16],44% (active)
same,outcome,[17],inactive
same,outcome,[18],inactive
same,outcome,[19],inactive
same,outcome,[20],inactive
same,outcome,[21],inactive
same,outcome,[22],inactive
same,inhibition,[23],42.2% (active)
same,outcome,[24],inactive
same,outcome,[25],inactive
same,outcome,[26],inactive
CC1=NN(C(=O)c2ccc(Br)cc2)C(O)(c2ccccc2)C1 (stereo unspecified),outcome,[1],inactive
same,FluxOR signal as % of negative control (100 = no effect),[2],73.5% (active)
same,activity increase over 3SD of controls,[6],-19%
same,activation over 3SD threshold,[7],-5.7%
same,"potentiation, less the hit threshold",[8],-11.5%
same,activity over 3SD threshold,[9],-31.6%
Cc1ccc(Nc2c3c(nc4ccccc24)CCC3)cc1,"Tl flux remaining, % of negative control (hits give low values)",[1],16% (active)
same,outcome,[2],inactive
same,inhibition,[3],61% (active)
same,outcome,[4],inactive
same,inhibition,[5],83.9% (active)
CC(C)Cc1nnc(NC(=O)CCc2ccccc2)s1,outcome,[1],inactive
same,outcome,[2],inactive
same,activity increase over 3SD of controls,[6],45% (active)
same,activation over 3SD threshold,[7],-19.5%
same,"potentiation, less the hit threshold",[8],-14.9%
same,activity over 3SD threshold,[9],-23.2%
CN1CCN(CCCCOc2ccccc2-c2ccccc2)CC1,"Tl flux remaining, % of negative control (hits give low values)",[1],48.5% (active)
same,outcome,[2],inactive
same,outcome,[3],inactive
same,outcome,[4],inactive
same,inhibition,[5],27.4% (active)
